Measured values from PubChem BioAssay AID488969 (Vanderbilt High Throughput Screening Facility, 2010).
Over roughly 110,000 compounds, “z-score” has its median near -0.1; the highest 2% begin near 2. Shown is part of a subset that was picked to be rich in the highest values. Active and inactive are the calls of the source.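 The calls were made as follows: active = z-score in the third read window above 3 or below -3; inactive = the rest.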

Target: Metabotropic glutamate receptor 8 (Rattus norvegicus) (UniProt P70579)
Sequence (P70579 whole entry, looked up): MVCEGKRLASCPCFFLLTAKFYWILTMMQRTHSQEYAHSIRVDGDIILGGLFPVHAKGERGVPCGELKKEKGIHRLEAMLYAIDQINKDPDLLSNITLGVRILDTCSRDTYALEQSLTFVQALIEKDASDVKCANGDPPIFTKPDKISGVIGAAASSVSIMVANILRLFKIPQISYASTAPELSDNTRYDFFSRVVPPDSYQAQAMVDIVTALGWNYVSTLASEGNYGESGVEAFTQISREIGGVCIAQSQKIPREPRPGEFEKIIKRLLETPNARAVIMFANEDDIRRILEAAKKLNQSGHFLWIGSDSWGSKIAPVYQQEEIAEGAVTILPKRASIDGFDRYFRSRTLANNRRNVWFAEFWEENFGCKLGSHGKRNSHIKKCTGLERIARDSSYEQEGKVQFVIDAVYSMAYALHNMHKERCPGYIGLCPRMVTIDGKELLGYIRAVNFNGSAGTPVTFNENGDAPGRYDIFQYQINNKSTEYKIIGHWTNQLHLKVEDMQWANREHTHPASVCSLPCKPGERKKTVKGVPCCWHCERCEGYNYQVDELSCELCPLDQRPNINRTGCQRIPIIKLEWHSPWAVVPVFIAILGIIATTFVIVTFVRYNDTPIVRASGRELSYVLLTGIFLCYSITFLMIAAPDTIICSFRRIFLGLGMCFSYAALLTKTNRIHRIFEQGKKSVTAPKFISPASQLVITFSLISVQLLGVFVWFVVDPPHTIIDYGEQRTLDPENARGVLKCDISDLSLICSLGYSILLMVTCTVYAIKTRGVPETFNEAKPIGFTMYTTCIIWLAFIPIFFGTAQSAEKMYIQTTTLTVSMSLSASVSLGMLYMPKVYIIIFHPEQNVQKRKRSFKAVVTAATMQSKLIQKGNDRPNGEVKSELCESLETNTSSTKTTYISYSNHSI
Assay: mGluR8 Gi/Go-coupled signaling modulation – cell-based, rat, thallium flux, HTS, primary screen (AID 488969)
Conditions: HEK293 rat mGluR8, GIRK (G protein-gated inwardly rectifying potassium channel) thallium flux, FluoZin2; at 10 µM; stronger effect = higher value; submaximal glutamate (EC20) added with thallium

With `O=C(NCCCCNC(=O)c1cccnc1)c1cccnc1` the z-score was 8.98 (active).
`Cc1cc(NC(=O)CSc2nc(C3CC3)nc3sc(C)c(C)c23)no1` was tested, and the z-score was 12.4 (active).
For `CCc1nc(SCC(=O)Nc2nnc(CC)s2)c2c(C)c(C)sc2n1`, the z-score was 8.71 (active).
With `Cc1sc2nc(C3CC3)nc(SCC(=O)N3CC(=O)Nc4ccccc43)c2c1C` the z-score was 3.69 (active).
`Cc1ccc(/C=N/Nc2nc(Cl)c(Cl)cc2Cl)s1` was tested, and the z-score was 3.84 (active).
For `Cc1sc2nc(CN3CCCC3)nc(N3CCN(S(=O)(=O)c4cccs4)CC3)c2c1C`, the z-score was 4.12 (active).
With `O=c1c2cc(Br)ccc2nc(-c2cccc(C(F)(F)F)c2)n1O` the z-score was 10.5 (active).
With `O=c1c2ccc(Cl)cc2nc(-c2cccc(C(F)(F)F)c2)n1O` the z-score was 10.9 (active).
With `O=c1oc(-c2ccc(Br)o2)nc2ccccc12` the z-score was 5.63 (active).

First: O=C(NCCOCCOCCNC(=O)c1cccnc1)c1cccnc1
Second: O=C(NCCc1ccccc1)c1cccnc1
The z-score of the first is higher: 0.119 for the first, -0.0437 for the second.

First: Cc1c(NC(=O)/C(C#N)=C/c2c(Oc3ccccc3)nc3ccccn3c2=O)c(=O)n(-c2ccccc2)n1C
Second: N#C/C(=C\c1ccccc1)C(=O)Nc1cc(S(=O)(=O)N2CCOCC2)ccc1N1CCCC1
The z-score of the first is higher: 1.16 for the first, -0.0157 for the second.

First: CSc1ncc(Cl)c(C(=O)Nc2nnc(SC)s2)n1
Second: Cc1nnc(NC(=O)CSc2nc(C(C)C)nc3sc(C)c(C)c23)s1
The z-score of the first is higher: -0.194 for the first, -0.837 for the second.

Going from `Cc1cc(NC(=O)CSc2nc(C(C)C)nc3sc4c(c23)CCCC4)no1` to `Cc1nc(SCC(=O)Nc2cc(C)on2)c2c3c(sc2n1)CCCC3`, the z-score rises from -0.493 to 2.03.

Compared with `Cc1cc(NC(=O)CSc2nc3sc4c(c3c(=O)n2C)CCCC4)no1`, `Cc1cc(NC(=O)CSc2nc(C3CC3)nc3sc4c(c23)CCC(C)C4)no1` (stereo not drawn) is lower in z-score: 0.943 for the first, 0.482 for the second.

First: Cc1sc2nc(C3CCCCC3)nc(SCC(=O)N3CC(=O)Nc4ccccc43)c2c1C
Second: Cc1nc(SCC(=O)N2CC(=O)Nc3ccccc32)c2c(C)c(C)sc2n1
The z-score of the first is higher: -0.0509 for the first, -0.286 for the second.

Compared with `CCCc1nc(SCC(=O)Nc2nnc(CC)s2)c2c(C)c(C)sc2n1`, `CCc1nc(SCC(=O)Nc2cc(C)on2)c2c(C)c(C)sc2n1` is higher in z-score: -0.42 for the first, -0.346 for the second.

Going from `COc1ccc(-c2nc(C)ncc2N=Nc2ccccc2)cc1` to `COc1ccc(CC(=O)O/N=C(\N)Cc2cccc3ccccc23)cc1OC`, the z-score rises from -0.33 to -0.317.

First: O=C1CCN(C(=O)Nc2cccc(Cl)c2)N1
Second: O=c1c2ccccc2nc(-c2cccc(Cl)c2)n1O
The z-score of the first is lower: -0.0566 for the first, 1.74 for the second.

Going from `CCN(CCO)c1ncnc2c1sc1nc(C(C)C)c3c(c12)CC(C)(C)OC3` to `CCCc1nn(C(=O)c2ccccc2)c2c1C(=O)CC(C)(C)C2`, the z-score rises from -0.241 to 0.0989.

First: Cc1cccc(NC(=O)CN2C(=O)N/C(=C/c3ccc(C)o3)C2=O)c1
Second: CC1=NN(c2ccc(C)cc2)C(=O)/C1=C\c1ccc(Br)s1
The z-score of the first is higher: 0.0879 for the first, -0.327 for the second.

Compared with `CCOCC(=O)Nc1cc([N+](=O)[O-])ccc1C`, `CCOc1cc(C)c(S(=O)(=O)Nc2ccc(F)cc2)cc1C` is higher in z-score: -0.688 for the first, 0.564 for the second.

Compared with `Cn1c(Cc2ccccc2)nnc1SCC(=O)NC1CCCCC1`, `COC(=O)Nc1nnc(Cc2ccccc2)s1` is lower in z-score: 0.0891 for the first, -0.412 for the second.

Compared with `CCN(CC)C(=O)Cn1nc(C)c2ccccc2c1=O`, `Cc1nn(C(=O)c2ccccc2)c2c1C(=O)CC(C)(C)C2` is higher in z-score: -0.346 for the first, 2.47 for the second.

Going from `Cc1ccsc1/C=N/Nc1nc(Cl)c(Cl)cc1Cl` to `Cc1ccc(/C=N/Nc2ncc(Cl)cc2Cl)s1`, the z-score rises from 0.292 to 0.576.

Going from `Cc1sc2nc(CN3CCCC3)nc(N3CCC(C(N)=O)CC3)c2c1C` to `CCc1nc(N2CCN(S(=O)(=O)c3ccc(Br)cc3)CC2)c2c(C)c(C)sc2n1`, the z-score rises from -0.212 to -0.0531.

Compared with `O=c1[nH]c(/C(Cl)=C/c2cccc(C(F)(F)F)c2)nc2cc(Cl)ccc12`, `FC(F)(F)c1cccc(-c2nnc3ccc(C(F)(F)F)cn23)c1` is higher in z-score: -0.0389 for the first, 0.312 for the second.

Compared with `O=C(Nc1ccc(C(F)(F)F)cc1)c1cc(-c2cccnc2)nc2ccc(Br)cc12`, `Cc1ccc2nc(-c3ccc(Br)o3)oc(=O)c2c1` is lower in z-score: -0.0141 for the first, -0.0466 for the second.

Going from `C=CCc1ccccc1OCC(O)CN1CCN(c2ccccc2F)CC1` (stereo not drawn) to `O=C(NCC(=O)N(c1ccccc1)C(C(=O)NC1CCCC1)c1ccncc1)c1ccco1` (stereo not drawn), the z-score falls from 0.0351 to -0.115.

Compared with `Cc1noc(C)c1S(=O)(=O)N1CCC(C(=O)N2CCN(C(=O)c3ccco3)CC2)CC1`, `C=C(C)C1CC=C(CN2CCC(C(=O)OCC)CC2)CC1` (stereo not drawn) is higher in z-score: -0.53 for the first, 0.503 for the second.

Compared with `O=C(O)CCCC(=O)Nc1ccc(Br)cc1`, `CCN(CC)C(=O)C(=O)N/N=C/c1ccc(Br)cc1` is lower in z-score: 0.0741 for the first, 0.0116 for the second.

Compared with `O=c1oc(-c2ccco2)nc2ccccc12`, `Oc1ccc(-c2n[nH]c(=S)n2Cc2ccco2)cc1` is higher in z-score: -0.973 for the first, -0.11 for the second.

First: CC(Sc1nnc(-c2ccc(Cl)cc2Cl)n1Cc1ccccc1)C(=O)Nc1nccs1 (stereo not drawn)
Second: COC(=O)Nc1nnc(Cc2ccc(Cl)cc2)s1
The z-score of the first is lower: -1.54 for the first, 2.4 for the second.

Going from `Cn1c2c(c(O)c(-c3ccccc3)c1=O)C(=O)CC(C)(C)C2` to `CCn1c(-c2cc3ccccc3cc2O)n[nH]c1=S`, the z-score rises from -0.119 to 2.62.

First: COC(=O)Nc1nnc(Cc2ccc(OC)cc2)s1
Second: Cc1ccc2oc(C(=O)Nc3nnc(C)s3)c(C)c2c1
The z-score of the first is higher: -0.342 for the first, -0.9 for the second.

Going from `CCn1c(-c2ccc(C)cc2)n[nH]c1=S` to `CCn1c(-c2cccc(Br)c2)n[nH]c1=S`, the z-score rises from -0.192 to 2.35.

First: Nn1c(-c2cccc(Br)c2)n[nH]c1=S
Second: S=c1[nH]nc(-c2ccc(Br)cc2)n1Cc1ccco1
The z-score of the first is lower: -0.267 for the first, 2.41 for the second.

Going from `S=c1[nH]nc(-c2ccncc2)n1Cc1ccco1` to `CCn1c(-c2c[nH]c3ccccc23)n[nH]c1=S`, the z-score rises from -0.198 to -0.0356.

Compared with `CCn1c(-c2cc(C3CC3)nc3ccccc23)n[nH]c1=S`, `CCCCCn1c(N)c(-c2nc3ccccc3s2)c2c([N+](=O)[O-])nn(CC)c(=O)c21` is lower in z-score: -0.258 for the first, -0.75 for the second.

Going from `COc1ccc2c(c1OC)C(=O)N1N=C(c3ccc(Br)cc3)CC21` (stereo not drawn) to `COc1cc(C)c(S(=O)(=O)Nc2ccc(CC(=O)O)cc2)cc1C`, the z-score rises from -1.04 to 2.01.

Going from `Cc1ccc(S(=O)(=O)c2nc(S(C)(=O)=O)sc2N(C)C)cc1` to `COc1ccc(C)c(S(=O)(=O)Nc2ccc(OCC(=O)O)cc2)c1`, the z-score rises from 0.113 to 0.2.

First: Cc1ccsc1/C=C(\C#N)C(=O)NCc1ccco1
Second: CC(C)NC(=O)C12CC3CC(C1)CC(n1cnc(Cl)n1)(C3)C2
The z-score of the first is lower: -0.0871 for the first, -0.0733 for the second.
